Reference: PubChem BioAssay (EPA / NIEHS)
Where “and” joins values, the source holds several entries; their conditions need not be identical. Identical values can stand only once. Calls of active or inactive are those of the source. The calls were made as follows: active = hit-call score of the fitted dose curve at least 0.9, where 1 is the maximum; inactive = score below 0.9.

Each compound was assayed on Vascular cell adhesion molecule 1 (VCAM1), VCAM1 (gene 7412) (assay: BSK_BF4T_VCAM1: BioMAP Diversity Plus: BF4T Assay for Vascular cell adhesion molecule 1 (VCAM1) Biomarker Activity (AID 2284249)). Details: primary human bronchial epithelial cells with fibroblasts.
Experimental: BSK_BF4T is a cell-based, multiplexed-readout assay that uses bronchial epithelial cells and dermal fibroblasts, a human vascular primary cell, with measurements taken at 24 hours after chemical dosing in a microplate: 96-well plate.BSK_BF4T_VCAM1 is an assay component measured in the BSK_BF4T assay. It measures VCAM-1 antibody related to regulation of gene expression using ELISA technology.Data from the assay component BSK_BF4T_VCAM1 was analyzed at the endpoint, BSK_BF4T_VCAM1, in the positive analysis fitting direction relative to DMSO as the negative control and baseline of activity. Using a type of binding reporter, gain or loss-of-signal activity can be used to understand protein changes. To generalize the intended target to other relatable targets, this assay endpoint is annotated to the 'cell adhesion molecules' intended target family, where the subfamily is 'Immunoglobulin CAM'.
The levels of cell surface (or secreted, indicated by the prefix "s") biomarker endpoints were measured by ELISA. Overt cytotoxicity to cells in confluent adherent cultures (all systems other than the BT system) was assessed by measuring total protein levels using sulforhodamine B (SRB) staining in parallel cultures at the time of biomarker measurements, indicated as SRB endpoints. For proliferation assays for adherent cell types, individual cell types are cultured at sub-confluence and relative cell numbers quantified by SRB staining at time points optimized for each system (48 h: 3C and CASM3C systems; 72 h: BT and HDF3CGF systems; 96 h: SAg system). SRB was performed by staining cells with 0.1% SRB after fixation with 10% TCA and reading wells at 560 nm.Viability and proliferation of PBMC (T cells) was quantified by Alamar Blue reduction for the SAg and BT systems. For PBMC viability (referred to as PBMC Cytotoxicity within the assay endpoint names), cells were plated (75,000/well in a 96-well plate) and then chemical samples added for 1 h before addition of activators, SEB and TSST-1 (20 ng/mL final concentration each). Cells were incubated for 90 h. Then, Alamar Blue (20 uL/well) (Invitrogen, Cat DAL1100) was added for 6 h, and the plates were read with a fluorescence microplate reader at 546/580 nm (excitation/emission). For PBMC proliferation, cells were plated and activated as above but incubated for only 16 h prior to addition of Alamar Blue. Plates were read after 6 h.
For `CN(Cc1cnc2nc(N)nc(N)c2n1)c1ccc(C(=O)N[C@@H](CCC(=O)O)C(=O)O)cc1`, the outcome was “inactive”.
With `O=C(O)CCC(F)(F)C(F)(F)C(F)(F)C(F)(F)C(F)(F)F` the outcome was “inactive”.
In the case of `C=CC(=O)OCCC(F)(F)C(F)(F)C(F)(F)C(F)(F)C(F)(F)C(F)(F)C(F)(F)C(F)(F)F`, the outcome is reported as “inactive”.
With `CN(CCO)S(=O)(=O)C(F)(F)C(F)(F)C(F)(F)C(F)(F)C(F)(F)C(F)(F)C(F)(F)C(F)(F)F` the outcome was “inactive”.
With `O=S(=O)(O)C(F)(F)C(F)(F)C(F)(F)C(F)(F)C(F)(F)C(F)(F)C(F)(F)C(F)(F)C(F)(F)C(F)(F)F` the outcome was “inactive”.
In the case of `O=C(O)C(F)(F)OC(F)(F)C(F)(F)OC(F)(F)C(F)(F)OC(F)(F)C(F)(F)C(F)(F)C(F)(F)F`, the AC50 is reported as 7.4 µM (active) and 6.87 µM (active).
`O=P(O)(O)CCC(F)(F)C(F)(F)C(F)(F)C(F)(F)C(F)(F)C(F)(F)F` was tested, and the outcome was “inactive”.
For `O=P(O)(O)CCC(F)(F)C(F)(F)C(F)(F)C(F)(F)C(F)(F)C(F)(F)C(F)(F)C(F)(F)F`, the outcome was “inactive”.
For `O=C(O)CCC(F)(F)C(F)(F)C(F)(F)C(F)(F)C(F)(F)C(F)(F)F`, the outcome was “inactive”.
`OCC(F)(F)C(F)(F)C(F)(F)C(F)(F)C(F)(F)C(F)(F)C(F)(F)C(F)(F)C(F)(F)C(F)(F)C(F)(F)F` was tested, and the outcome was “inactive”.
With `O=C(CC(=O)C(F)(F)C(F)(F)C(F)(F)F)c1cccs1` the AC50 was 20.6 µM (active) and 19.3 µM (active).
